These results are taken from PubChem BioAssay (EPA / NIEHS).

Experiment [1] addresses Estrogen receptor (Homo sapiens) (UniProt P03372). Description: CCTE_Deisenroth_AIME_384WELL_LUC_Active: CCTE's 384-well Estrogen Receptor Transactivation Assay with AIME metabolic competence (ERTA luciferase; metabolism positive), Deisenroth Lab (AID 2284030). In outline:
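Chemicals (10-point, 0.002-200 uM) were first incubated 2 hours with alginate-immobilized induced male Sprague Dawley rat liver S9. The conditioned medium was then applied to VM7Luc4E2 cells for 24 hours, with ER luciferase induction read by luminescence relative to 17beta-estradiol.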

Experiment [2] can be described thus: CCTE_Deisenroth_AIME_384WELL_CTox_Active: Cytotoxicity Assessment (CTOX) in CCTE's 384-well Estrogen Receptor Transactivation Assay with AIME metabolic competence (metabolism positive), Deisenroth Lab (AID 2284037).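 Further: chemicals first conditioned 2 h by alginate-bound induced rat liver S9 before cells; activity means signal loss indicating cell death.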 In outline:
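VM7Luc4E2 breast cells received medium pre-incubated 2 h with chemical over alginate microspheres holding induced male Sprague Dawley rat liver S9; viability read 24 h later by protease-substrate fluorescence. Loss of signal, bidirectional fit, 0.002–200 uM.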

Experiment [3] deals with Estrogen receptor (Homo sapiens) (UniProt P03372). Description: CCTE_Deisenroth_AIME_384WELL_LUC_Inactive: CCTE's 384-well Estrogen Receptor Transactivation Assay without AIME metabolic competence (ERTA luciferase; metabolism negative), Deisenroth Lab (AID 2284038).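 Further: hits raise estrogen receptor luciferase signal so potencies reflect agonists.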 In outline:
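Metabolism-negative mode: AIME lids stamped in alginate-water, no hepatic S9. 2 h chemical incubation → medium onto VM7Luc4E2 ERTA, 24 h. Readout luciferase luminescence; gain-of-signal fit vs 17beta-estradiol. Conc. 0.002 - 200 uM.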

The nature of experiment [4]: CCTE_Deisenroth_AIME_384WELL_CTox_Inactive: Cytotoxicity Assessment (CTOX) in CCTE's 384-well Estrogen Receptor Transactivation Assay without AIME metabolic competence (metabolism negative), Deisenroth Lab (AID 2284039).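 Further: cell viability via live-cell protease substrate cleaved to fluorescent probe; cells exposed 24 h to medium preincubated 2 h with alginate-water beads without S9.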 In outline:
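VM7Luc4E2 cells, metabolism-negative arm: test chemicals (0.002–200 uM, 10 points) pre-incubated 2 h with alginate-water microspheres, then medium transferred to cells for 24 h. Viability read as protease-substrate cleavage to fluorescent probe; loss-of-signal, bidirectional fitting.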

Experiment [5] can be described thus: CCTE_Shafer_MEA_dev_firing_rate_mean: CCTE's Neural Network Formation Assay for Mean Firing Rate, Shafer Lab (AID 2284031; active means hit-call score of the fitted dose curve at least 0.9, where 1 is the maximum; inactive means score below 0.9;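 on AC50: curve fitted for loss of firing so AC50 reflects decreased mean firing rate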). In short, it runs like this:
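Read-out: spike count/recording length, averaged over active electrodes, then AUC across days 5, 7, 9, 12. Rat cortical cultures on MEA; continuous 12-day exposure, media and treatment renewed DIV 5, 9; DMSO baseline.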

Experiment [6] in a line: CCTE_Shafer_MEA_dev_per_burst_spike_percent: CCTE's Neural Network Formation Assay for Percent of Spikes in a Burst, Shafer Lab (AID 2284032; active means hit-call score of the fitted dose curve at least 0.9, where 1 is the maximum; inactive means score below 0.9;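 on AC50: fitted as a decrease in burst spike percentage below DMSO baseline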). In short, it runs like this: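 Value is trapezoidal AUC over recordings on days 5, 7, 9 and 12 of the well-mean fraction of spikes falling in single-electrode bursts; rat cortical cultures exposed continuously from plating, treatment renewed DIV 5 and 9, fitted downward against DMSO.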

A short description of experiment [7]: CCTE_Shafer_MEA_dev_active_electrodes_number: CCTE's Neural Network Formation Assay for Number of Active Electrodes, Shafer Lab (AID 2284040).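 On AC50: potency for loss of active electrodes versus DMSO so lower counts are hits.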 In short, it runs like this: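 Developing rat cortical networks on MEAs, exposed DIV 0–12. Value is the AUC of active-electrode counts (≥5 spikes/min) from days 5, 7, 9, 12, relative to DMSO.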
The nature of experiment [8]: CCTE_Shafer_MEA_dev_burst_rate: CCTE's Neural Network Formation Assay for Burst Rate, Shafer Lab (AID 2284042; active means hit-call score of the fitted dose curve at least 0.9, where 1 is the maximum; inactive means score below 0.9;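 on AC50: potency for loss of burst rate below DMSO control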). In outline: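 Primary rat cortical neurons on PEI-coated 48-well MEA plates (laminin added with cells at plating) (16 electrodes/well), exposed from plating to day 12, dosing renewed at DIV 5 and 9. Burst rate averaged over active electrodes, recorded DIV 5, 7, 9, 12, summarized as AUC; loss versus DMSO.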

Experiment [9] can be described thus: CCTE_Shafer_MEA_dev_bursting_electrodes_number: CCTE's Neural Network Formation Assay for Number of Bursting Electrodes, Shafer Lab (AID 2284043).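 On AC50: potency is for loss of bursting electrodes relative to DMSO.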 In short, it runs like this:
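Counted: electrodes with burst rate ≥1 per 2 min in each well. Cells: primary rat cortex, 1.5 x 10^5/well, on 16-electrode MEA wells. Exposure: DIV 0–12, compound renewed DIV 5 and 9. Recording days 5, 7, 9, 12; AUC vs DMSO baseline.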

Results filed as inconclusive are left out. Active and inactive are the calls of the source. How the source made its calls, unless noted: active means hit-call score of the fitted dose curve at least 0.9, where 1 is the maximum; inconclusive means response in the unintended direction; inactive means score below 0.9.

Sequence of Estrogen receptor (Homo sapiens) (P03372 whole entry, looked up): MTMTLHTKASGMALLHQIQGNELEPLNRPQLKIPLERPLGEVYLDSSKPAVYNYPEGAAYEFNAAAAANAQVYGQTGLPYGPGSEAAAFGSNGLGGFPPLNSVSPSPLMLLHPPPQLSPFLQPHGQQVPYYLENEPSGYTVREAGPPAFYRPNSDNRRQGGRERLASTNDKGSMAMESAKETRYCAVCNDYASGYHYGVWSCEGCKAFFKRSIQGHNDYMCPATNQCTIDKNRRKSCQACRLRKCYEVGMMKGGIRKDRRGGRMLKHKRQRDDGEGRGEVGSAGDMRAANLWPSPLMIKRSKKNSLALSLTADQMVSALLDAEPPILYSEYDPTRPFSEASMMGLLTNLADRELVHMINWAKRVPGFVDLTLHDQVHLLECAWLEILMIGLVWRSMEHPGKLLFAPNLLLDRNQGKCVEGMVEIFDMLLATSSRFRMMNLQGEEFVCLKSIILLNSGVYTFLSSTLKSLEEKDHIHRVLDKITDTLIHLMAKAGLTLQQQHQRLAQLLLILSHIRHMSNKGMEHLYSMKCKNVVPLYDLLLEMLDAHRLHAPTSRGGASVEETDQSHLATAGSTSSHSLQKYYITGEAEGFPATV

Take `CNC(=O)O/N=C/C(C)(C)S(C)(=O)=O`: the compound was called inactive in [1], in experiment [2], in experiment [3] and in experiment [4].

Usually AC50 stands for the midpoint of the concentration-response curve, whichever way the signal moves. `CCOCn1c(-c2ccc(Cl)cc2)c(C#N)c(Br)c1C(F)(F)F`: the AC50 in experiment [5] is 3.01 µM (active); in experiment [6], 6.04 µM (active); in experiment [7], 4.74 µM (active); in experiment [8], 4.86 µM (active); in experiment [9], 4.44 µM (active).

`COc1ccccc1N`: the compound was called inactive in experiment [4].

With `CC(C)O.CC(C)O.OCCN(CCO)CCO.OCCN(CCO)CCO.[Ti]`, the outcome in experiment [2] and in experiment [4] was inactive.

On to `FC(F)OCC(F)(F)C(F)(F)F`, for which the compound was classed as inactive in experiment [5], in experiment [6], in experiment [7], in experiment [8] and in experiment [9].

`COc1ccc(N)cc1`: in experiment [2], the compound was called inactive.

`OC(Cc1ccccc1Cl)(Cn1[nH]cnc1=S)C1(Cl)CC1` (stereo unspecified): the AC50 in experiment [5] is 20.8 µM (active); in experiment [6] it was 50 µM (active); in experiment [7], 37.1 µM (active); in experiment [8], 29.4 µM (active); in [9] it was 29.9 µM (active).

As to `CC(F)(F)CC(F)(F)F`, the result in experiment [5], in experiment [6] and in experiment [8] was inactive.

With `O=c1[nH]c(=O)n(Cl)c(=O)n1Cl`, the compound was called inactive in experiment [2].

For the compound `CCC[CH2][Sn]([Cl])([Cl])[CH2]CCC`, the AC50 in experiment [2] was 13.6 µM (active); in experiment [4] it was 9.65 µM (active).

For `Clc1cccc(Cl)c1`, the result in experiment [4] was inactive.

For `O=S1(=O)OC(c2cc(Br)c(O)c(Br)c2)(c2cc(Br)c(O)c(Br)c2)c2ccccc21`, the AC50 in experiment [2] was 160 µM (active). In addition, the compound was classed as inactive in experiment [4].

In the case of `CC(=O)C(F)(F)C(F)(F)F`, the compound was called inactive in experiment [5], in experiment [6], in [8] and in [9].

As to `C=CCOC(F)(C(F)(F)F)C(F)(F)F`, the result in experiment [5], in experiment [6], in experiment [7], in [8] and in experiment [9] was inactive.

For the compound `O=C(CBr)c1ccc(O)cc1`, in [2], the compound was classed as inactive.

On to `Nc1ncn[nH]1`, for which the compound was called inactive in experiment [2].

On to `Cc1cc(Cl)ccc1OCCCC(=O)O`, for which the outcome in experiment [2] and in experiment [4] was inactive.

Regarding `NC(=O)c1ccc(N)nc1`, the AC50 in experiment [5] was 9.03 µM (active); in experiment [6] it was 5.88 µM (active); in experiment [7], 6.3 µM (active); in experiment [8] it was 8.62 µM (active); in [9], 5.44 µM (active).

With `N#CS`, the result in experiment [2] and in [4] was inactive.

Consider `O=S(=O)(F)C(F)(F)C(F)(F)C(F)(F)C(F)(F)F`, for which the outcome in [5], in [6], in experiment [7], in [8] and in experiment [9] was inactive.

Consider `C=CC(F)(C(F)(F)F)C(F)(F)C(F)(F)F` (stereo unspecified), for which the outcome in experiment [5], in [6], in experiment [8] and in [9] was inactive.

As for `CNC(=O)CSP(=O)(OC)OC`, the compound was classed as inactive in experiment [5], in experiment [6], in experiment [7], in experiment [8] and in [9].
